# Test results reported in PubChem BioAssay (Tox21).
# Where “and” joins values, the source holds several entries; their conditions need not be identical. Equal entries are not always repeated. Results filed as inconclusive are left out. A call without a number means that no potency is given here. Calls of active or inactive are those of the source. Unless noted, calls come from the whole dose curve.
# Assays:
# [1] = Nuclear factor erythroid 2-related factor 2/antioxidant responsive element (Nrf2/ARE) small molecule agonists: qHTS cell viability counter screen in human keratinocytes (AID 1919968; active = well fitted curve in the direction sought with a large enough effect in the repeat runs; an effect the other way counts as inactive or inconclusive; note: nearly all actives have a fitted effect of over 55% in size)
# Summary of the method: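 KeratinoSens cells (HaCaT keratinocytes stably carrying an ARE-luciferase reporter) were seeded at 1,500 cells/well and rested 5 h at 37 C/5% CO2. They were then exposed to compounds in DMSO for 23 h. Viability was read by CellTiter-Fluor fluorescence after 1 h.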
# [2] = Nuclear factor erythroid 2-related factor 2/antioxidant responsive element (Nrf2/ARE) small molecule agonists: luciferase reporter gene qHTS assay in human keratinocytes (AID 1919969); note: nearly all actives have a fitted effect of over 35% in size; note: potency is the fitted concentration of half-maximal effect
# [3] = target: KiSS-1 receptor (Homo sapiens) (UniProt Q969F8); assay: Human kisspeptin (KISS1R) small molecule agonists, calcium flux assay in KISS1R-HEK293 cells (AID 1920064; active = well fitted curve in the direction sought with a large enough effect in the repeat runs; an effect the other way counts as inactive or inconclusive)
# Sequence of KiSS-1 receptor (Homo sapiens) (Q969F8 whole entry, looked up): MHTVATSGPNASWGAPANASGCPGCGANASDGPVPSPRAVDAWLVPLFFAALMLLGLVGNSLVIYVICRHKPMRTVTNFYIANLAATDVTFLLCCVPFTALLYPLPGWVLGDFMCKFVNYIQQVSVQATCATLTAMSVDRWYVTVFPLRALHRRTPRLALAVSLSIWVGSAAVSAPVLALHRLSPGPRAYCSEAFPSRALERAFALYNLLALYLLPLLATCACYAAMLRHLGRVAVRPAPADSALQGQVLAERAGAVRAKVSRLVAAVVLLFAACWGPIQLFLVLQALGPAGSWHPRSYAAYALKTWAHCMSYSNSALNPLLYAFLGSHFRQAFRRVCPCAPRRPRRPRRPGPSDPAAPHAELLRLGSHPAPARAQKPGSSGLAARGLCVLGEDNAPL
# Summary of the method: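 HEK293 cells stably expressing human KISS1R were plated 18 h at 37 °C, loaded with calcium dye for 1 h at 37 °C, then given compound by pin tool. Fluorescence (Ex/Em 480/540) was read kinetically for 3 min.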
# [4] = G protein-coupled receptor (GPCR) small molecule agonists, calcium flux assay: HEK293 wild type cell line counter screen (AID 1920065)
# Summary of the method: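 Cells were plated and cultured 18 h at 37 C/5% CO2, then loaded with calcium dye for 1 h at 37 C. Compounds in DMSO were pin-transferred in agonist mode, and fluorescence (Ex/Em 480/540) was read kinetically for 3 min at 1 s intervals.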
# [5] = p53 small molecule agonists, cell-based qHTS assay with human liver microsomes (AID 1963577)
# Summary of the method: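 Fluorescence of the beta-lactamase reporter in p53RE-bla cells, detected with LiveBLAzer substrate (2 h, room temperature, dark), served as the read-out after 16 h compound exposure at 37 C with human liver microsomes and NADPH, each 0.5 mg/mL final.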
# [6] = p53 small molecule agonists, cell-based qHTS assay with rat liver microsomes (AID 1963578)
# Summary of the method: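 Cells carrying a p53 response element–beta-lactamase reporter were plated and rested 5 h, then dosed with compound in DMSO plus rat liver microsomes and NADPH, each at 0.5 mg/mL final. After 16 h at 37 C, LiveBLAzer substrate was added for 2 h.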
# [7] = p53 small molecule agonists, cell-based qHTS assay with human liver microsomes: qHTS cell viability counter screen (AID 1963579); note: nearly all actives have a fitted effect of over 45% in size
# Summary of the method: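 Cytotoxicity counter screen: p53RE-bla, 4,000 cells/well; 5 h settle, 37 C/5% CO2; cpd + HLM 0.5 mg/mL + NADPH 0.5 mg/mL (final); 16 h, 37 C; CellTiter-Glo, 30 min RT, luminescence.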
# [8] = p53 small molecule agonists, cell-based qHTS assay with rat liver microsomes: qHTS cell viability counter screen (AID 1963580); note: nearly all actives have a fitted effect of over 45% in size
# Summary of the method: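 p53RE-bla HCT-116 cells (4,000/well) rested 5 h at 37 C, then given Tox21 compounds in DMSO with rat liver microsomes (0.5 mg/mL final) plus NADPH (0.5 mg/mL final) for 16 h at 37 C. Viability read by CellTiter-Glo luminescence after 30 min at room temperature.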
# [9] = p53 small molecule agonists, cell-based qHTS assay: qHTS cell viability counter screen (AID 1963581); note: nearly all actives have a fitted effect of over 45% in size
# Summary of the method: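 p53RE-bla HCT-116 cells were exposed to compounds for 16 h at 37 C; after the beta-lactamase FRET read in the same wells, CellTiter-Glo was added and luminescence (intracellular ATP) read after 30 min at room temperature.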
# [10] = p53 small molecule agonists, cell-based qHTS assay (AID 1963582; active = well fitted activation curve with a large enough effect in the signal ratio in the repeat runs, not every such curve was filed as active; the % refers to the signal ratio)
# Summary of the method: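 p53RE-bla beta-lactamase reporter cells rested 5 h at 37 C/5% CO2, then received compounds in DMSO by pin transfer and were incubated 16 h at 37 C. LiveBLAzer B/G FRET substrate was loaded for 2 h at room temperature before fluorescence reading.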
# [11] = target: 5-hydroxytryptamine receptor 2A (Homo sapiens) (UniProt P28223); assay: 5-hydroxytryptamine receptor 2A (HTR2A) small molecule antagonists, cell-based qHTS assay (AID 1963586); note: nearly all actives have a fitted effect of over 45% in size
# Sequence of 5-hydroxytryptamine receptor 2A (Homo sapiens) (P28223 whole entry, looked up): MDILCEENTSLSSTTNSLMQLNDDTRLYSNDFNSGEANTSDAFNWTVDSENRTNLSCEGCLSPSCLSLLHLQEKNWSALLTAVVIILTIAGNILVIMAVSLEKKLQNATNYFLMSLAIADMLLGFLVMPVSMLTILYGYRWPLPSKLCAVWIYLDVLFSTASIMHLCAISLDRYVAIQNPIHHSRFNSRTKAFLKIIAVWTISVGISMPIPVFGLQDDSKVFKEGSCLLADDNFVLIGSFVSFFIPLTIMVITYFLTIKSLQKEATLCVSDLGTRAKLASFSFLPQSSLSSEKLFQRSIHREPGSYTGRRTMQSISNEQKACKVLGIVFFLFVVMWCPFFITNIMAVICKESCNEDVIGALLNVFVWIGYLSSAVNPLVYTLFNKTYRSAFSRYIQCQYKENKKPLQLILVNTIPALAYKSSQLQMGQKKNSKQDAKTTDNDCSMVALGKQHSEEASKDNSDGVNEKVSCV
# Summary of the method: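 Antagonist-mode intracellular calcium assay: DOI (4 nM) added after 5 min compound pre-incubation at room temperature to dye-loaded HTR2A-CHO cells. Fluorescence followed for 3 min, sampled every second.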
# [12] = target: 5-hydroxytryptamine receptor 2A (Homo sapiens) (UniProt P28223); assay: 5-hydroxytryptamine receptor 2A (HTR2A) small molecule agonists, cell-based qHTS assay (AID 1963587); note: nearly all actives have a fitted effect of over 30% in size
# Summary of the method: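 HTR2A-CHO cells, plated 18 h at 37 C/5% CO2, dye-loaded 1 h at 37 C; compounds in DMSO added by pin tool (agonist mode). Intracellular calcium flux read as kinetic fluorescence on FDSS over 2 min at 1 s intervals.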
# [13] = target: Muscarinic acetylcholine receptor M1 (Homo sapiens) (UniProt P11229); assay: Cholinergic receptor muscarinic 1 (CHRM1) small molecule antagonists, cell-based qHTS assay (AID 1963588); note: nearly all actives have a fitted effect of over 40% in size
# Sequence of Muscarinic acetylcholine receptor M1 (Homo sapiens) (P11229 whole entry, looked up): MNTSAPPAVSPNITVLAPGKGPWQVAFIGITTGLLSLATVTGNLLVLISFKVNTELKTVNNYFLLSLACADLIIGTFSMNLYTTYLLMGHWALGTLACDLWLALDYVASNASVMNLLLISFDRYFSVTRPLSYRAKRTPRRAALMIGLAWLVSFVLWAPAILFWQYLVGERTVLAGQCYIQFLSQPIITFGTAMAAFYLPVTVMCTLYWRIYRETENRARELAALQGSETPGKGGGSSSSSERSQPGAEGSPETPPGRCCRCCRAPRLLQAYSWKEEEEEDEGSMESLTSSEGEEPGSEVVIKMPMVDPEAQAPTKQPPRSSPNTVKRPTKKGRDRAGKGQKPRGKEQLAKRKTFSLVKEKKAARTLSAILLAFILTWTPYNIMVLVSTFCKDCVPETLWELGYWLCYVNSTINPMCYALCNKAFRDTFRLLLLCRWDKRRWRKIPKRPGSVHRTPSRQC
# Summary of the method: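 CHRM1-CHO calcium-flux assay, antagonist mode. Cells were seeded 18 h, dye-loaded 1 h at 37 C and given compound for 5 min at RT, then acetylcholine was added at 50nM. FDSS fluorescence was read 3 min; 15 concentrations, three runs.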
# [14] = target: Muscarinic acetylcholine receptor M1 (Homo sapiens) (UniProt P11229); assay: Cholinergic receptor muscarinic 1 (CHRM1) small molecule agonists, cell-based qHTS assay (AID 1963589); note: nearly all actives have a fitted effect of over 35% in size
# Summary of the method: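 CHO cells stably expressing human CHRM1, seeded 18 h at 37 C/5% CO2, dye-loaded 1 h at 37 C, then given compound in agonist mode; intracellular calcium fluorescence read kinetically at 1 s intervals. Fifteen concentrations, three independent runs.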
# [15] = cAMP Responsive Elements (CRE) small molecule agonists, cell-based qHTS assay (AID 1963590)
# Summary of the method: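 CRE-bla HEK 293T cells in DMEM with 10% dialyzed FBS, NEAA, pyruvate and 25 mM HEPES were plated 18 h at 37 C/5% CO2, then exposed to compounds in DMSO for 3 h before LiveBLAzer B/G FRET substrate addition.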
# [16] = cAMP Responsive Elements (CRE) small molecule antagonists, cell-based qHTS assay (AID 1963591; active = well fitted inhibition curve with a large enough effect in the signal ratio in the repeat runs, not every such curve was filed as active; the % refers to the signal ratio)
# Summary of the method: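 CRE-bla HEK293T cells were plated 18 h at 37 °C/5% CO2, pinned with compound in DMSO, then stimulated with NKH477 at 0.25 uM final for 3 h. LiveBLAzer B/G FRET substrate was added and plates incubated 2 h at room temperature.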
# [17] = target: Beta-2 adrenergic receptor (Homo sapiens) (UniProt P07550); assay: Adrenergic beta2 receptor (ADRB2) small molecule antagonists, cell-based qHTS assay (AID 1963592); note: series mostly up to about 92 µM; nearly all actives have a fitted effect of over 50% in size
# Sequence of Beta-2 adrenergic receptor (Homo sapiens) (P07550 whole entry, looked up): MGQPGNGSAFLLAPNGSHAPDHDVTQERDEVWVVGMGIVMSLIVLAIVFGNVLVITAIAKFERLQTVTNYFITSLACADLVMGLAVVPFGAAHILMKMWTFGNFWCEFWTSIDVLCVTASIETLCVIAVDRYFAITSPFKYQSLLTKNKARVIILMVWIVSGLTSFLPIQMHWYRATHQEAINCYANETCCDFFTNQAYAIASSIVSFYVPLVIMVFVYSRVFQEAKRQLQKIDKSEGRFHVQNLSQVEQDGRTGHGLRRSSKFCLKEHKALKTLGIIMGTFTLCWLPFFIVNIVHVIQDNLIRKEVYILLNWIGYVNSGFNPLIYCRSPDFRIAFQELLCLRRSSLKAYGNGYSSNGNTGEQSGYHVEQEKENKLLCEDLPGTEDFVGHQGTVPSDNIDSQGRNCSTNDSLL
# Summary of the method: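 Cells (CHO, stable ADRB2 overexpression) incubated 18-20hr at 37C; compounds added from DMSO; agonist mix (1nM isoproterenol, 100uM IBMX, 25uM Ro-20-1724) added; 0.5hr RT; d2-cAMP and anti-cAMP-cryptate added; 1hr RT; 665/615 nm read.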
# [18] = target: Beta-2 adrenergic receptor (Homo sapiens) (UniProt P07550); assay: Adrenergic beta2 receptor (ADRB2) small molecule agonists, cell-based qHTS assay (AID 1963593);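 note: CHO cells stably overexpressing human ADRB2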
# Summary of the method: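 CHO cells stably over-expressing ADRB2 were plated overnight at 37C, then dosed with compounds plus a stimulation mix containing 100uM IBMX and 25uM Ro-20-1724 for 0.5hr at room temperature. cAMP was measured by HTRF competition, 1hr.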
# [19] = target: D(2) dopamine receptor (Homo sapiens) (UniProt P14416); assay: Dopamine D2 receptor (DRD2) small molecule agonists, cell-based qHTS assay (AID 1963594); note: nearly all actives have a fitted effect of over 35% in size
# Sequence of D(2) dopamine receptor (Homo sapiens) (P14416 whole entry, looked up): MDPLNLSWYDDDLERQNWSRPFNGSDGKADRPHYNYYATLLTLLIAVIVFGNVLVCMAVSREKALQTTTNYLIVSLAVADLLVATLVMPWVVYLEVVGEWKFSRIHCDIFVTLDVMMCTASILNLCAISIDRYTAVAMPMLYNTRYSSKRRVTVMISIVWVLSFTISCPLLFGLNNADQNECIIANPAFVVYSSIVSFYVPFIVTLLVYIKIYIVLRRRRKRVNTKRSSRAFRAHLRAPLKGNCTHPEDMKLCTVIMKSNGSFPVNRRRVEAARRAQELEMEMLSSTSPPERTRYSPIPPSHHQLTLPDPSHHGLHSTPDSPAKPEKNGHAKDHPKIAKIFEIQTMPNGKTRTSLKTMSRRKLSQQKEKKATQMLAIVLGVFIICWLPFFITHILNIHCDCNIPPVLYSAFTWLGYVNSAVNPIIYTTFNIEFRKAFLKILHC
# Summary of the method: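 HEK293 cells stably expressing DRD2 were cultured 24 h at 37 C, then given Ro20-1724 (0.1 mM final) and compounds for 10 min at room temperature. NKH477 (200nM) was then added for 30 min. cAMP was read by HTRF.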
# [20] = target: D(2) dopamine receptor (Homo sapiens) (UniProt P14416); assay: Dopamine D2 receptor (DRD2) small molecule antagonists, cell-based qHTS assay (AID 1963595; active = well fitted inhibition curve with a large enough effect in the signal ratio in the repeat runs, with a control signal flat; the % refers to the signal ratio)
# Summary of the method: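 Antagonism was scored as restored cAMP in HEK293-DRD2 cells. These cells were stimulated with 200 nM NKH477 and 12 nM quinpirole for 30 min at room temperature, in the presence of 0.1 mM Ro20-1724.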
SMILES,Potency [1],Potency [2],Potency [3],Potency [4],Potency [5],Potency [6],Potency [7],Potency [8],Potency [9],Potency [10],Potency [11],Potency [12],Potency [13],Potency [14],Potency [15],Potency [16],Potency [17],Potency [18],Potency [19],Potency [20]
CCC(C)C1CCCCC1=O (stereo not drawn),inactive,inactive,inactive,inactive,inactive,inactive,inactive,inactive,inactive,inactive,inactive,inactive,inactive,inactive,inactive,inactive,inactive,inactive,inactive,inactive
Nc1ccc2cc3ccccc3cc2c1,inactive,inactive,,inactive,,,inactive,inactive,inactive,,inactive,inactive,inactive,,,,inactive,inactive,inactive,inactive
C#C[C@]1(O)CC[C@H]2[C@@H]3CCC4=CC(=O)CC[C@@H]4[C@H]3CC[C@@]21C,inactive,inactive,,inactive,,,,,,,,,,,,inactive,inactive,inactive,inactive,inactive
O=C1OC(=O)c2ccccc21,inactive,inactive,inactive,inactive,inactive,inactive,inactive,inactive,inactive,inactive,inactive,inactive,inactive,inactive,inactive,inactive,inactive,inactive,inactive,
Cn1ccnc1,inactive,inactive,inactive,inactive,inactive,inactive,inactive,inactive,inactive,inactive,inactive,inactive,inactive,inactive,inactive,inactive,inactive,,inactive,inactive
c1cc(C(c2ccc(OCC3CO3)cc2)C(c2ccc(OCC3CO3)cc2)c2ccc(OCC3CO3)cc2)ccc1OCC1CO1 (stereo not drawn),inactive,22.5 µM (active) and 21.7 µM (active),,inactive,,,,inactive,inactive,,inactive,inactive,inactive,inactive,,,inactive,inactive,,
O=S(O)CO,inactive,inactive,inactive,inactive,inactive,inactive,inactive,inactive,inactive,inactive,inactive,inactive,inactive,inactive,inactive,inactive,inactive,inactive,inactive,inactive
O=C(O)c1ccccc1-n1cc(C(=O)O)c(=O)c2cc(Nc3c(F)cc(F)cc3Cl)c(Cl)cc21,inactive,inactive,inactive,inactive,inactive,inactive,inactive,inactive,inactive,inactive,inactive,inactive,inactive,inactive,inactive,inactive,inactive,inactive,,
